Reference: PubChem BioAssay (NCI)
Values joined by “and” are separate entries in the source; they are usually repeats but may differ in a detail not shown here. Identical values can stand only once. About 83,000 compounds went through this panel and 20% of them were active in at least one assay; those are over-represented in the sample as a whole.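 Assay: single dose, 48 h. Readout: percent growth (0 = no net growth; negative = cell death). Active: <10.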 Active and inactive are the calls of the source.

Legend:
Test in all cases: NCI-60 one-dose screen, 48 h (100 = growth as untreated, 0 = no growth, -100 = all killed)
Details in all cases: 10 µM unless noted
HCT-15 colon = tested on: HCT-15 colon
HT29 colon = tested on: HT29 colon
SNB-75 CNS = tested on: SNB-75 CNS
SNB-19 CNS = tested on: SNB-19 CNS
U251 CNS = tested on: U251 CNS
PC-3 prostate = tested on: PC-3 prostate
SK-MEL-5 melanoma = tested on: SK-MEL-5 melanoma
UACC-62 melanoma = tested on: UACC-62 melanoma
LOX IMVI melanoma = tested on: LOX IMVI melanoma
SK-MEL-28 melanoma = tested on: SK-MEL-28 melanoma
SK-MEL-2 melanoma = tested on: SK-MEL-2 melanoma
EKVX NSCLC = tested on: EKVX NSCLC
SN12C renal = tested on: SN12C renal
UO-31 renal = tested on: UO-31 renal
TK-10 renal = tested on: TK-10 renal
ACHN renal = tested on: ACHN renal
CAKI-1 renal = tested on: CAKI-1 renal
A498 renal = tested on: A498 renal
HL-60(TB) leukemia = tested on: HL-60(TB) leukemia
CCRF-CEM leukemia = tested on: CCRF-CEM leukemia

Measured: growth

Nc1ccc(P(=O)(O)O)cc1
inactive: HCT-15 colon 97.4% and 95.9% | HT29 colon 104% and 103% | SNB-75 CNS 95% and 94.5% | SNB-19 CNS 108% and 107% | U251 CNS 102% and 94.7% | PC-3 prostate 99.5% and 92.7% | SK-MEL-5 melanoma 110% and 107% | UACC-62 melanoma 110% and 99.8% | LOX IMVI melanoma 89.1% and 98% | SK-MEL-28 melanoma 117% and 111% | SK-MEL-2 melanoma 120% and 99.4% | EKVX NSCLC 95.7% | SN12C renal 103% and 101% | UO-31 renal 90.8% and 91.8% | TK-10 renal 119% and 97.4% | ACHN renal 98.7% and 105% | CAKI-1 renal 102% and 99.5% | A498 renal 105% and 108% | HL-60(TB) leukemia 136% and 106% | CCRF-CEM leukemia 97.5% and 95.4%

CC/C(Cc1ccccc1)=C(\c1ccc(OCCN2CCCC2)cc1)c1ccc(OC(=O)NCc2ccccc2)cc1
inactive: SNB-75 CNS 57.7% | SNB-19 CNS 54.9% | U251 CNS 12.5% | PC-3 prostate 47.8% | SK-MEL-5 melanoma 19.3% | LOX IMVI melanoma 49.3% | SK-MEL-2 melanoma 95.2% | EKVX NSCLC 66.9% | SN12C renal 54.2% | UO-31 renal 33.8% | TK-10 renal 84.7% | ACHN renal 63% | CAKI-1 renal 87.8% | A498 renal 74.1% | CCRF-CEM leukemia 33.7%
active: HCT-15 colon -11.5% | HT29 colon -42.1% | UACC-62 melanoma -45.4% | SK-MEL-28 melanoma -60.3% | HL-60(TB) leukemia -1.94%

Oc1ccccc1C=NCCN=Cc1ccccc1O.[Fe]
inactive: HCT-15 colon 101% | HT29 colon 72.4% | SNB-75 CNS 77.2% | SNB-19 CNS 87.1% | U251 CNS 26.4% | PC-3 prostate 79.2% | SK-MEL-5 melanoma 66.5% | UACC-62 melanoma 58.4% | SK-MEL-28 melanoma 117% | SK-MEL-2 melanoma 92.4% | EKVX NSCLC 110% | SN12C renal 52% | UO-31 renal 72.3% | TK-10 renal 115% | ACHN renal 92.3% | CAKI-1 renal 98.1% | A498 renal 65.5%
active: LOX IMVI melanoma -80.2% | CCRF-CEM leukemia -32.9%

CCN1C(=O)NC(=O)C(C)(N2C(=O)c3c(F)c(F)c(F)c(F)c3C2=O)C1=O (centres undefined)
active: HCT-15 colon 5.26% | HT29 colon 6.44% | U251 CNS -25.4% | LOX IMVI melanoma -13.9% | SK-MEL-28 melanoma -45.5% | ACHN renal -57.7% | CAKI-1 renal -46.7% | HL-60(TB) leukemia -70.3%
inactive: SNB-75 CNS 64.6% | SNB-19 CNS 49.3% | PC-3 prostate 12.3% | SK-MEL-5 melanoma 54.1% | UACC-62 melanoma 10.4% | SK-MEL-2 melanoma 16.8% | EKVX NSCLC 104% | SN12C renal 33.6% | UO-31 renal 25.1% | TK-10 renal 34.5% | A498 renal 99.2% | CCRF-CEM leukemia 19.5%

CCOC(=O)c1cncn1C(C)c1ccccc1 (centres undefined)
inactive: HCT-15 colon 106% | HT29 colon 95.1% | SNB-75 CNS 94.3% | SNB-19 CNS 106% | U251 CNS 100% | PC-3 prostate 97.9% | SK-MEL-5 melanoma 102% | UACC-62 melanoma 100% | LOX IMVI melanoma 101% | SK-MEL-28 melanoma 114% | SK-MEL-2 melanoma 105% | EKVX NSCLC 98.2% | SN12C renal 102% | UO-31 renal 81% | TK-10 renal 95.2% | ACHN renal 102% | CAKI-1 renal 94.6% | A498 renal 134% | HL-60(TB) leukemia 104% | CCRF-CEM leukemia 94.7%

CN1CCc2cc3c(cc2C1O)OCO3 (centres undefined)
-13.9% (active) and 105% (inactive): SK-MEL-5 melanoma
inactive: HCT-15 colon 98.9% and 94% | HT29 colon 96.1% and 108% | SNB-75 CNS 81.1% and 104% | SNB-19 CNS 123% and 100% | U251 CNS 90.6% and 103% | PC-3 prostate 77% and 89.3% | UACC-62 melanoma 34.2% and 94.5% | LOX IMVI melanoma 71.4% and 102% | SK-MEL-28 melanoma 94.7% and 115% | SK-MEL-2 melanoma 76.1% and 108% | EKVX NSCLC 107% and 92.8% | SN12C renal 112% and 99.6% | UO-31 renal 101% and 82.7% | TK-10 renal 112% and 111% | ACHN renal 100% and 101% | CAKI-1 renal 87.5% and 95.4% | A498 renal 121% and 98% | HL-60(TB) leukemia 99.7% | CCRF-CEM leukemia 86.8% and 103%

O=C(O)CNCP(=O)(O)O
inactive: HCT-15 colon 123% | HT29 colon 98.6% | SNB-75 CNS 96.5% | SNB-19 CNS 123% | U251 CNS 98.3% | PC-3 prostate 106% | SK-MEL-5 melanoma 111% | UACC-62 melanoma 105% | LOX IMVI melanoma 95.7% | SK-MEL-28 melanoma 120% | SK-MEL-2 melanoma 98.5% | EKVX NSCLC 106% | SN12C renal 101% | UO-31 renal 72.8% | TK-10 renal 108% | ACHN renal 123% | CAKI-1 renal 100% | A498 renal 117% | HL-60(TB) leukemia 95.8% | CCRF-CEM leukemia 90.9%

c1ccc(CCN2CCCCC2)nc1
inactive: HCT-15 colon 74.1% | HT29 colon 95.8% | SNB-75 CNS 78.8% | SNB-19 CNS 109% | U251 CNS 107% | PC-3 prostate 84.8% | SK-MEL-5 melanoma 115% | UACC-62 melanoma 97.9% | LOX IMVI melanoma 107% | SK-MEL-28 melanoma 104% | SK-MEL-2 melanoma 111% | EKVX NSCLC 102% | SN12C renal 93.5% | UO-31 renal 96.4% | TK-10 renal 103% | ACHN renal 91.6% | CAKI-1 renal 89.4% | A498 renal 107% | HL-60(TB) leukemia 78.4% | CCRF-CEM leukemia 83.6%

C[C@]12CCc3sc(Nc4ccc(O)cc4)nc3C1=CC[C@@H]1[C@@H]2CC[C@]2(C)C(=O)CC[C@@H]12
active: HCT-15 colon -68% | LOX IMVI melanoma -8.01% | UO-31 renal -48.8% | ACHN renal -17.3% | HL-60(TB) leukemia 8.98% | CCRF-CEM leukemia 8.33%
inactive: HT29 colon 10.3% | SNB-75 CNS 41.7% | SNB-19 CNS 64.6% | U251 CNS 19.5% | PC-3 prostate 39.1% | SK-MEL-5 melanoma 62% | UACC-62 melanoma 55.8% | SK-MEL-28 melanoma 77.9% | SK-MEL-2 melanoma 72.5% | EKVX NSCLC 98% | SN12C renal 30.4% | TK-10 renal 22.8% | CAKI-1 renal 47.1% | A498 renal 101%

C[C@]12CC[C@H]3[C@@H](CC=C4c5nc(-c6ccc(Br)cc6)sc5CC[C@@]43C)[C@@H]1CC[C@@H]2O
inactive: HCT-15 colon 89.1% | HT29 colon 109% | SNB-75 CNS 78.4% | SNB-19 CNS 84.4% | U251 CNS 63.4% | PC-3 prostate 101% | SK-MEL-5 melanoma 97.1% | UACC-62 melanoma 84.4% | LOX IMVI melanoma 90% | SK-MEL-28 melanoma 90.1% | SK-MEL-2 melanoma 101% | EKVX NSCLC 109% | SN12C renal 91.4% | UO-31 renal 95.6% | TK-10 renal 110% | ACHN renal 93.4% | CAKI-1 renal 85.4% | A498 renal 107% | HL-60(TB) leukemia 94.3% | CCRF-CEM leukemia 96.1%

C[C@@]12CCCc3coc(c31)C(=O)c1cc3c(cc12)C(=O)C1=C(NCCS1(=O)=O)C3=O
active: HCT-15 colon 8.66% | HT29 colon -4.92% | SNB-75 CNS -87.5% | SNB-19 CNS -68.8% | U251 CNS -61% | PC-3 prostate -6.62% | SK-MEL-5 melanoma -98% | UACC-62 melanoma -68% | LOX IMVI melanoma -42.7% | SK-MEL-28 melanoma -9.02% | SK-MEL-2 melanoma -41.3% | SN12C renal -79.3% | HL-60(TB) leukemia -45% | CCRF-CEM leukemia -28.7%
inactive: EKVX NSCLC 11.1% | UO-31 renal 35.7% | TK-10 renal 28.2% | ACHN renal 30.6% | CAKI-1 renal 10.5% | A498 renal 35.3%

CC[C@@H](C)C(=O)O[C@H]1[C@H](O)[C@H]2[C@@H](CN3C[C@@H](C)CC[C@H]3[C@@]2(C)O)[C@@H]2C[C@]34O[C@]5(O)[C@@H](OC(=O)[C@@](C)(O)CC)CC[C@@]3(C)[C@@H]5[C@@H](OC(C)=O)[C@@H](OC(C)=O)[C@H]4[C@@]21O
inactive: HCT-15 colon 109% | HT29 colon 112% | SNB-75 CNS 79.8% | SNB-19 CNS 100% | U251 CNS 91.8% | PC-3 prostate 75.8% | SK-MEL-5 melanoma 86.6% | UACC-62 melanoma 96.1% | LOX IMVI melanoma 92.8% | SK-MEL-28 melanoma 105% | SK-MEL-2 melanoma 103% | EKVX NSCLC 93.7% | SN12C renal 97.1% | UO-31 renal 82.1% | TK-10 renal 106% | ACHN renal 101% | CAKI-1 renal 100% | A498 renal 102% | HL-60(TB) leukemia 92.4% | CCRF-CEM leukemia 99.9%

O=c1[nH]c(=O)n(Cl)c(=O)n1Cl
inactive: HCT-15 colon 111% and 108% | HT29 colon 106% and 112% | SNB-75 CNS 124% and 105% | SNB-19 CNS 106% and 98.2% | U251 CNS 98.5% and 113% | PC-3 prostate 98.8% and 98% | SK-MEL-5 melanoma 103% and 93.7% | UACC-62 melanoma 98.7% and 101% | LOX IMVI melanoma 109% and 105% | SK-MEL-28 melanoma 117% and 122% | SK-MEL-2 melanoma 114% and 96.7% | EKVX NSCLC 107% and 101% | SN12C renal 94.2% and 108% | UO-31 renal 84.3% and 86.7% | TK-10 renal 115% and 117% | ACHN renal 109% and 107% | CAKI-1 renal 101% and 108% | A498 renal 106% and 127% | HL-60(TB) leukemia 110% and 115% | CCRF-CEM leukemia 101% and 104%
